In all, about 33,000 sequences were measured (“E-score (-0.5 to 0.5)”: median about -0.011, highest 2% from about 0.28 on). What follows is part of a selection rich in the highest values, with near analogues and random picks from the rest.
Biological target: T1, Gcr1 (UniProt P07261)
T1 sequence: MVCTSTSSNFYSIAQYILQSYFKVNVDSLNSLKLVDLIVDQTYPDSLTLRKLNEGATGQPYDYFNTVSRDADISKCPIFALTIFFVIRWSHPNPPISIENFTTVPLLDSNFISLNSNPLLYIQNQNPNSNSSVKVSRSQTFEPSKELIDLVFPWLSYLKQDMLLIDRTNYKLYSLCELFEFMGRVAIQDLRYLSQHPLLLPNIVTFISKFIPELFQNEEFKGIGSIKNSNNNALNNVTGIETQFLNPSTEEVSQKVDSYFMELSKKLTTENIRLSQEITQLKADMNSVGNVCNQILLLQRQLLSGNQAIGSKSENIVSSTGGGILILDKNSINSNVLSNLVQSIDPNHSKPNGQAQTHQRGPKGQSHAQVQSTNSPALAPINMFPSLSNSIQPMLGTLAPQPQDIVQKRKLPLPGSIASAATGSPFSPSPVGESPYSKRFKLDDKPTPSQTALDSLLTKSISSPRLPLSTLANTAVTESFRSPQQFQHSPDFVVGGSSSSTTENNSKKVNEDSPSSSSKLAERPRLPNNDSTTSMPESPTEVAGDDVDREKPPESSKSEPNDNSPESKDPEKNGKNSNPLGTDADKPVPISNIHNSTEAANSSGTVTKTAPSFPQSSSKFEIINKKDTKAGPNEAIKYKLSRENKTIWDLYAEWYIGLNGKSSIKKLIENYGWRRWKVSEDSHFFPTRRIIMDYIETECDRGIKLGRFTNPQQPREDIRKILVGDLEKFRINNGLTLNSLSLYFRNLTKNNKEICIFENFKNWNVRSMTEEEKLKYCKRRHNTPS
Assay: PBM E-score (8-mer binding enrichment) (E-score (-0.5 to 0.5)); higher = stronger / more preferred TF binding
Settings: protein concentration: 100 nM; construct: GST-full length
Procedure, shortened: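 Using PURExpress in vitro transcription/translation, GST-tagged yeast transcription factors were made in full-length or DNA-binding-domain form. These were applied at about 100-200 nM to double-stranded universal all-10-mer Agilent arrays, and bound protein was detected with fluorescent anti-GST. Scans were normalised with masliner before the Universal PBM Analysis Suite assigned E-scores to ungapped eight-base words pooled with their reverse complements.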

Row | Sequence | PBM E-score
1 | TGATTCCA | 0.0933
2 | AAACAGGC | -0.117
3 | GTCGCCTA | 0.0571
4 | AAAATTGC | -0.203
5 | AAGGGCTA | -0.138
6 | ATTGCCGC | -0.0608
7 | CGTTCATA | -0.0211
8 | GCTACTCC | 0.0342
9 | GAAGCCGA | 0.401
10 | TGAACCAA | 0.022
11 | GGCTCGCA | -0.137
12 | GACCATAC | 0.159
13 | GAACCGGA | 0.183
14 | AATACAGG | 0.343
15 | ATTTGGAC | 0.166
16 | ATTCAGCC | 0.0229
17 | ACATCCGA | -0.104
18 | CCTAAAGG | 0.0292
19 | ATCTGGAC | 0.133
20 | CCCACTTA | 0.0227
21 | CCTGGATC | -0.00306
22 | ATATCCCA | 0.116
23 | ACAGGTAA | 0.0538
24 | GGCACTCA | -0.189
25 | ACTACTCC | 0.0438

Row | Sequence | PBM E-score
26 | CTACGAAG | 0.0785
27 | GACAGGAA | 0.316
28 | CTCCCAAG | 0.0273
29 | AGGAACCG | 0.139
30 | AAAATCCG | 0.111
31 | AGACGCAT | 0.231
32 | TCATCTAA | -0.0664
33 | AAGCGATC | -0.135
34 | CAATCTCC | 0.0196
35 | CCGATACA | 0.0692
36 | ACGGCGCA | -0.265
37 | CCCTGCCA | 0.0623
38 | CCGTCCAA | 0.13
39 | AGGCGTGA | -0.191
40 | ATCCCCAA | 0.0543
41 | CACCTAAA | 0.266
42 | ATCCGCTC | 0.0142
43 | GTACTTTA | 0.107
44 | AGGAAGTC | 0.337
45 | CCATTCCC | -0.0773
46 | AAACAGGA | 0.363
47 | GGTATCTA | 0.292
48 | CCCGGACG | -0.0526
49 | GAGGTTCC | 0.269
50 | ACGCTGCC | 0.339

Row | Sequence | PBM E-score
51 | CATACCGA | 0.0765
52 | ATGGCGGC | 0.0606
53 | AGCGCCTA | 0.164
54 | GCGCCTAA | 0.407
55 | GTTCTCAA | -0.129
56 | AGATGCTG | 0.282
57 | CGACGCAC | -0.0398
58 | GCTACCAC | 0.323
59 | CACTTGAG | 0.00447
60 | AGCGTCCC | 0.347
61 | GGCGGGAA | 0.0372
62 | AGAGCTTC | 0.267
63 | AGAAAACC | -0.0435
64 | ACGCGTCA | -0.171
65 | CCGGATCC | 0.279
66 | CGGGTATC | 0.131
67 | AAGACGCC | 0.349
68 | ACCTCCTC | -0.194
69 | CATGGAAG | -0.0984
70 | AGTTCCAC | 0.0854
71 | AGTCCTCG | -0.0287
72 | AGGCAGCC | 0.382
73 | CGACTCGA | -0.0795
74 | AAATCTGG | 0.292
75 | CCGTTAGG | 0.0609

Row | Sequence | PBM E-score
76 | AGACGCTA | 0.293
77 | CGGAATTC | 0.242
78 | AAGTTTGG | 0.179
79 | GCACTTCC | 0.168
80 | ATCGATCC | -0.0388
81 | CCGATGAC | -0.0977
82 | CCAGCTGC | 0.218
83 | AGGAATCA | 0.144
84 | ATTCCAAC | 0.221
85 | AGGGCGTC | 0.26
86 | ACTCTTCA | -0.15
87 | ACAGCGTC | -0.0458
88 | AGTATAAA | 0.0707
89 | CAAGTCAA | -0.0468
90 | GCGCCCGC | 0.315
91 | GCGTCCAC | 0.339
92 | AGCGTCCG | 0.165
93 | ATAAGCTA | -0.078
94 | CATACGCA | 0.0448
95 | AGGGGAAT | 0.341
96 | CAAGCCTC | -0.0336
97 | ACGGCTCG | -0.105
98 | ATTTGCAC | 0.0134
99 | TGCACCCA | 0.151
100 | TAAGCCGA | -0.177

Row | Sequence | PBM E-score
101 | AGTTATTC | 0.0537
102 | CACTCCCG | -0.134
103 | AGGTTCCA | 0.327
104 | ACCAACGG | -0.0789
105 | CGGGAAAC | 0.191
106 | GAGGATGA | -0.0555
107 | CCGAAGGC | -0.158
108 | ACTGGAAA | 0.0867
109 | ATAAGCTG | 0.15
110 | CAAATTGG | 0.213
111 | CTGTTGAA | 0.0369
112 | CCTCGAGC | -0.102
113 | ACCTGTAG | 0.135
114 | CGCCTGAA | 0.143
115 | AGTCTACG | -0.0187
116 | GCGTCCCA | 0.282
117 | CAGATGCC | 0.217
118 | ACACCCTA | -0.021
119 | ACCACTGA | 0.0982
120 | AGAGTCCC | 0.0617
121 | GTCCAAGA | 0.149
122 | AAGCAGCA | -0.176
123 | CGAAACAC | 0.13
124 | CGCTCCCA | 0.132
125 | AAAGCTCC | -0.0149

Row | Sequence | PBM E-score
126 | CGCATCCC | 0.319
127 | CAATTGGG | -0.0107
128 | CGGGCCGC | 0.0123
129 | TGTTCCAA | 0.112
130 | AAGCGTCA | -0.0114
131 | AATGCCAA | 0.042
132 | ACAGTCCT | -0.141
133 | AAAAGTAG | 0.295
134 | AGGCTGCA | -0.0233
135 | AACATTCG | -0.0406
136 | CAAGCTGA | -0.139
137 | CGGCGCCA | 0.308
138 | CGGGAAGC | 0.317
139 | CGACGCGC | 0.0401
140 | AGAAGCTA | 0.338
141 | GGTTGCCA | 0.377
142 | AGGGATCA | -0.054
143 | ATGCTGGA | 0.0516
144 | CGACATTA | 0.306
145 | ACTAGTCG | 0.065
146 | CTTATAAG | -0.0238
147 | CAGGCAGG | -0.143
148 | AGCCAGAA | 0.13
149 | GGTGGGAA | 0.0991
150 | CTGTTCCC | -0.0872

Row | Sequence | PBM E-score
151 | ATCCGGAA | 0.26
152 | ACTCCAAA | 0.116
153 | TCGCACCA | 0.0244
154 | ACACCCAC | 0.0847
155 | CAGCGCCA | 0.0174
156 | CACGGTAA | -0.233
157 | GGAACCAA | 0.31
158 | GGTCTGGA | 0.0233
159 | CATGCCTC | -0.101
160 | AACCCGGG | 0.0515
161 | ACGGAAGC | 0.344
162 | ACTGGATA | 0.108
163 | ACAGGATC | 0.197
164 | AATCTGGA | 0.257
165 | CCCTTCCA | -0.0993
166 | CGGCTGCA | 0.0568
167 | AAAAGTGG | 0.381
168 | ACGGACGC | 0.14
169 | CGGCGTGC | -0.094
170 | TCCAAACA | 0.135
171 | AGCGCCGA | 0.0415
172 | GAGAATCC | 0.236
173 | GCGGGAGA | -0.277
174 | ATATGCAT | -0.0625
175 | ATCCCTTA | -0.00764

Row | Sequence | PBM E-score
176 | TATGCCAA | -0.104
177 | AGAATCCT | 0.252
178 | AGAACCTA | 0.0206
179 | CCAGGTAA | -0.0543
180 | CCTTAAAG | 0.0175
181 | ACATCCCC | 0.0757
182 | GGCTTCCC | 0.433
183 | GACAGGAC | 0.0783
184 | ACAGGGAC | 0.107
185 | GGATATCC | -0.206
186 | AAGAGGGG | 0.0114
187 | ATGAAATG | 0.104
188 | CTACGCAG | 0.0122
189 | CGCATCGC | -0.0699
190 | GCCTGTGA | 0.0496
191 | ACCGACGC | -0.0878
192 | AGGCTATC | -0.243
193 | GCGGCGCC | 0.324
194 | ACAAGAAT | 0.252
195 | GACGCCGC | 0.37
196 | GACGCTGA | 0.301
197 | AACTCGGA | 0.0328
198 | ACCAGATA | 0.0838
199 | AAGCTTCC | 0.353
200 | ATAGCCAG | 0.0137

Row | Sequence | PBM E-score
201 | ATAGGGTC | -0.162
202 | ACGATCCT | -0.0105
203 | CGCACCCA | 0.236
204 | AGGCTGCC | 0.382
205 | CGGGATGA | -0.188
206 | AACATGTG | 0.141
207 | AGGGTGCC | 0.39
208 | ACTGCCAT | 0.0395
209 | GGGCCTAC | -0.25
210 | CGAAGTTA | 0.0921
211 | CAAAGGCG | -0.134
212 | CGCAGCCC | 0.324
213 | ATGCTAGG | -0.0494
214 | ACGAGAGG | -0.238
215 | GAGCGCCC | 0.234
216 | GAAGCCCA | 0.368
217 | CAGGCGCA | -0.0694
218 | GGATCCCC | 0.362
219 | ATGAATCC | 0.0178

— the supplement of paper PMC3334620
